# Source: PubChem BioAssay (NCATS)
# Values joined by “and” are separate entries in the source; they are usually repeats but may differ in a detail not shown here. Equal values may be shown once. Inconclusive results are not listed. A call without a number means that no potency is given here. Active and inactive are the calls of the source. Unless noted, calls come from the whole dose curve; as a rule, active = well fitted curve in the direction sought with a large enough effect; inconclusive = small, poorly fitted or top-dose-only effect, or another doubt; inactive = no such curve, though single readings can be large; an effect the other way counts as inactive or inconclusive.
# Columns and labels:
# [1] = qHTS Assay for Lipid Storage Modulators (AID 1519; calls by dose curve); conditions: Drosophila S3 cells, BODIPY lipid droplet/cell ratio, laser cytometry, cells loaded with oleic acid
# Procedure, shortened: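 Cells seeded at 5,000 per well were treated with compounds over a concentration series and loaded with oleic acid (400 uM, as added). Lipid droplet fluorescence (488 nm excitation, 500-530 nm channel) was read by laser-scanning cytometry and normalized to 20 uM Triacsin C.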
# [2] = biological target: DNA repair nuclease/redox regulator APEX1 (Homo sapiens) (UniProt P27695); test: qHTS Validation Assay for Inhibitors of the Human Apurinic/apyrimidinic Endonuclease 1 (APE1) (AID 1705;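 note: TAMRA fluorescence gain over two minutes as APE1 cuts a quenched THF abasic duplex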); conditions: purified APE1 endonuclease activity, fluorescence, titration; series mostly up to 57.1 µM
# Sequence of DNA repair nuclease/redox regulator APEX1 (Homo sapiens) (P27695 whole entry, looked up): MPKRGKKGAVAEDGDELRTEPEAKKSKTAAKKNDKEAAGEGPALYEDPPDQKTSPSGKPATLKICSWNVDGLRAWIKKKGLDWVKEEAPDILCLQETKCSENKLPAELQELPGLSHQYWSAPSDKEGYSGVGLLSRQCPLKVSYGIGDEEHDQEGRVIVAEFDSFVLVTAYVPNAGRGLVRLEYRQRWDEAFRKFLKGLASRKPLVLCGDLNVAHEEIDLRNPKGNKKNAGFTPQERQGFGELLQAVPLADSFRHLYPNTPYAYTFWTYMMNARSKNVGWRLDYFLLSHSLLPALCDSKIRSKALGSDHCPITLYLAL
# Procedure, shortened: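 Activity read as rising fluorescence (598 nm emission, 525 nm excitation) from incision of a TAMRA/BHQ-2 duplex carrying a THF abasic site (50 nM). Compound and enzyme sat 15 min at RT before substrate start; signal change between first and third 60-s reads.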
# [3] = Counterscreen for APE1 Inhibitors: Fluorescent Dye Displacement Validation Assay (AID 1707); conditions: fluorescent dye displacement from DNA; series mostly up to 57.1 µM
# Procedure, shortened: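 Loss of Thiazole Orange fluorescence marks promiscuous DNA binders. The dye (250 nM) is mixed with 50 nM abasic-site dsDNA in pH7.5 Tris buffer containing MgCl2, then compounds are added and emission is read once.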
# [4] = biological target: Endonuclease 4 (Escherichia coli (strain K12)) (UniProt P0A6C1); test: Counterscreen for APE1 Inhibitors: qHTS Validation Assay for Inhibitors of Endonuclease IV (AID 1708); conditions: E. coli endonuclease IV, DNA cleavage fluorescence; series mostly up to 57.1 µM
# Procedure, shortened: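 Read-out: fluorescence rise (ex 525/em 598 nm) from incision of a TAMRA/BHQ-2 double-stranded THF abasic-site substrate (50 nM), measured kinetically; third-minus-first read difference gave reaction progress. Enzyme 2 nM.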
# [5] = qHTS for differential inhibitors of proliferation of Plasmodium falciparum line 7G8 (AID 1815); conditions: Plasmodium falciparum 7G8 proliferation inhibition; series mostly up to 28.7 µM;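 note: parasite growth measured after three days of incubation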
# [6] = qHTS for differential inhibitors of proliferation of Plasmodium falciparum line 3D7 (AID 1876); note: potency is the fitted concentration of half-maximal effect; conditions: P. falciparum 3D7 proliferation inhibition; series mostly up to 28.7 µM
# [7] = qHTS for differential inhibitors of proliferation of Plasmodium falciparum line Dd2 (AID 1882); conditions: Potency: Plasmodium falciparum Dd2 proliferation inhibition; series mostly up to 28.7 µM;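 note: compound exposure of 72 h on infected erythrocytes; nearly all actives have a fitted effect of over 65% in size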
# Procedure, shortened: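 RBC culture, 0.3% parasitemia / 2.5% Hct final; cpd added by pin tool in DMSO; 72 h, 37 C, 5% CO2; lysis buffer + SYBR Green I, o/n RT dark; FI 485/535; norm. to artemisinin 0.29 uM and DMSO.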
# [8] = qHTS for differential inhibitors of proliferation of Plasmodium falciparum line W2 (AID 1883); conditions: Potency: Plasmodium falciparum W2 proliferation inhibition; series mostly up to 28.7 µM;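 note: parasites grown with compound for 72 h before lysis and staining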; note: potency is the fitted concentration of half-maximal effect
# [9] = biological target: Ferritin light chain (Equus caballus) (UniProt P02791); test: qHTS Validation Assay for Identification of Novel General Anesthetics (AID 2323); conditions: horse apoferritin, anesthetic-site fluorescent probe displacement; series mostly up to 76.9 µM
# Sequence of Ferritin light chain (Equus caballus) (P02791 2-175 limits assumed): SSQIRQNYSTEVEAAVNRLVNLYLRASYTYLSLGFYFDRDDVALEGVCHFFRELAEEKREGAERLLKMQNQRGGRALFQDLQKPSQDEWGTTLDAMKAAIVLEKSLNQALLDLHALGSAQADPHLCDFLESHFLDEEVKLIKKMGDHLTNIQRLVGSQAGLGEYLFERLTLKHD
# Procedure, shortened: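 Competitive displacement of the profluorescent anesthetic 1-AMA (50% saturated, PBS) from 10 uM apoferritin, 10 min, room temperature. Activity is normalized 380/535 nm fluorescence; concentration-response fitted with a four-parameter Hill equation.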
# [10] = biological target: ATP-dependent DNA helicase Q1 (Homo sapiens) (UniProt P46063); test: qHTS Validation Assay for Inhibitors of RecQ-Like Dna Helicase 1 (RECQ1) (AID 2353); conditions: recombinant RECQ1 helicase DNA unwinding assay; series mostly up to 25.6 µM
# Sequence of ATP-dependent DNA helicase Q1 (Homo sapiens) (P46063 whole entry, looked up): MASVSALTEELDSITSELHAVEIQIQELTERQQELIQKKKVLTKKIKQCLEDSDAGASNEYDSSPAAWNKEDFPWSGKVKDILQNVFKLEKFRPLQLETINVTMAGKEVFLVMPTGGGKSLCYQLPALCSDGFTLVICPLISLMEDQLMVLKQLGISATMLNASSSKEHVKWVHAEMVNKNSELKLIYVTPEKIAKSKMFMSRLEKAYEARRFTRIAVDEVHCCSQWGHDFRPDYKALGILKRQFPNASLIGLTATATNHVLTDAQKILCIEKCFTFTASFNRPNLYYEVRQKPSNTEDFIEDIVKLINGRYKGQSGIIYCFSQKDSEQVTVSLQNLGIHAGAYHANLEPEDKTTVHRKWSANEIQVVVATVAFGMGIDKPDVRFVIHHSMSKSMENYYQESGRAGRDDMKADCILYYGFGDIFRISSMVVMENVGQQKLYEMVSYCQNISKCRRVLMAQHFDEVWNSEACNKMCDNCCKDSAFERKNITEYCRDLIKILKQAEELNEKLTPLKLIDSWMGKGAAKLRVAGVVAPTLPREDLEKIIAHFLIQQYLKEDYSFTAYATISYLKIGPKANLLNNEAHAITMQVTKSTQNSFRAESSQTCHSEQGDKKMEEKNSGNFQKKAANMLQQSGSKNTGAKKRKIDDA
# Procedure, shortened: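 RECQ1T1 50 nM; forked duplex (20 bp + 30-nt ss tails) 200 nM, ATP 2 mM final; pH 8.0, 2 mM MgCl2, 2.5 ug/ml poly(dI-dC); 15 min compound preincubation; discontinuous kinetic read over 2 h at RT.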
# [11] = Cytometric Cell-Based qHTS for Inhibitors of the mTORC1 Signaling Pathway in MEF (Tsc2-/-, p53-/-) Cells (AID 2660); conditions: mTORC1 pathway cytometry; series mostly up to 38.3 µM;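 note: Tsc2 and p53 null MEFs carrying empty vector with compound for 24 h; percent of cells above a phospho-rpS6 to PI ratio cutoff in each well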
# Procedure, shortened: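 Percent of cells positive for normalized phospho-S6 staining is reported, with the cutoff set from rapamycin (7.5 nM) versus DMSO wells. Tsc2-/-, p53-/- MEFs received compound for 24 hrs.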
# [12] = High Content Imaging Cell-Based qHTS for Inhibitors of the mTORC1 Signaling Pathway in MEF Cells (AID 2667); conditions: series mostly up to 38.3 µM;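 note: Tsc2-/- p53-/- MEFs stably re-expressing wild-type Tsc2 exposed 24 h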
# Procedure, shortened: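 Read-out is the share of phospho-rpS6-positive cells per well, from Hoechst-normalized Alexa-488 Ser235/236 staining imaged on IN Cell. Cells: WT Tsc2-expressing Tsc2-/-, p53-/- MEFs exposed to compound for 24 hrs.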
# [13] = Cytometry Cell-Based qHTS for Inhibitors of the mTORC1 Signaling Pathway in MEF cells (AID 2668); conditions: mTORC1 pathway readout; series mostly up to 38.3 µM;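 note: Tsc2-/- p53-/- mouse embryonic fibroblasts stably re-expressing wild-type Tsc2; percent cells positive for phospho-rpS6 Ser235/236 relative to propidium iodide stain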
# Procedure, shortened: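 Phospho-rpS6 (Ser235/236) immunofluorescence over PI signal, scored as % positive cells using thresholds from 7.5 nM rapamycin and DMSO wells, after 24 h compound exposure of WT-Tsc2-rescued Tsc2-/-, p53-/- MEFs. PI cell count recorded for viability.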
# [14] = Validation screen for small molecules that induce DNA re-replication in MCF 10A normal breast cells (AID 463097); conditions: MCF 10A cells, DNA re-replication phenotype imaging; series mostly up to 46.1 µM; note: nearly all actives have a fitted effect of over 60% in size
# Procedure, shortened: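 Read-out is Hoechst total nuclear intensity by fluorescence scanning imager, flagging increased high-DNA-content nuclei. Compounds were incubated with MCF 10A cells for 48 hr (37 C, 5% CO2) before 40 min staining.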
# [15] = qHTS for differential inhibitors of proliferation of Plasmodium falciparum line GB4 (AID 1816); conditions: Potency: Plasmodium falciparum GB4 proliferation inhibition; series mostly up to 28.7 µM;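 note: parasite growth measured after 72 h incubation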
# [16] = qHTS for differential inhibitors of proliferation of Plasmodium falciparum line D10 (AID 1877); conditions: series mostly up to 28.7 µM;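 note: parasites grown with compound for 72 h before DNA staining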
# [17] = qHTS for differential inhibitors of proliferation of Plasmodium falciparum line HB3 (AID 1886); conditions: Potency: Plasmodium falciparum HB3 proliferation inhibition; series mostly up to 28.7 µM;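 note: parasites grown with compound for 72 h before SYBR Green readout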
# [18] = qHTS Assay for Identification of Small Molecule Inducers of Hypoxia Response (AID 2120; active = well fitted curve in the direction sought with a large enough effect in the signal ratio, with a control signal flat, not every such curve was filed as active; the % refers to the signal ratio); conditions: hypoxia response reporter cells, beta-lactamase ratio readout; series mostly up to 104 µM
# Procedure, shortened: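 Read-out: CCF4 FRET emission ratio 460nm/530nm (excitation 405nm), converted to %Activity, with AC50 fitted across a compound titration. ME-180 cells carried an HRE-driven beta-lactamase reporter; compound exposure 17 h, 37 degrees C.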
# [19] = biological target: RecQ-like DNA helicase BLM (Homo sapiens) (UniProt P54132); test: qHTS Validation Assay for Inhibitors of Bloom's syndrome helicase (BLM) (AID 2364); conditions: BLM helicase DNA unwinding, fluorescence, in vitro; series mostly up to 57.1 µM
# Sequence of RecQ-like DNA helicase BLM (Homo sapiens) (P54132 whole entry, looked up): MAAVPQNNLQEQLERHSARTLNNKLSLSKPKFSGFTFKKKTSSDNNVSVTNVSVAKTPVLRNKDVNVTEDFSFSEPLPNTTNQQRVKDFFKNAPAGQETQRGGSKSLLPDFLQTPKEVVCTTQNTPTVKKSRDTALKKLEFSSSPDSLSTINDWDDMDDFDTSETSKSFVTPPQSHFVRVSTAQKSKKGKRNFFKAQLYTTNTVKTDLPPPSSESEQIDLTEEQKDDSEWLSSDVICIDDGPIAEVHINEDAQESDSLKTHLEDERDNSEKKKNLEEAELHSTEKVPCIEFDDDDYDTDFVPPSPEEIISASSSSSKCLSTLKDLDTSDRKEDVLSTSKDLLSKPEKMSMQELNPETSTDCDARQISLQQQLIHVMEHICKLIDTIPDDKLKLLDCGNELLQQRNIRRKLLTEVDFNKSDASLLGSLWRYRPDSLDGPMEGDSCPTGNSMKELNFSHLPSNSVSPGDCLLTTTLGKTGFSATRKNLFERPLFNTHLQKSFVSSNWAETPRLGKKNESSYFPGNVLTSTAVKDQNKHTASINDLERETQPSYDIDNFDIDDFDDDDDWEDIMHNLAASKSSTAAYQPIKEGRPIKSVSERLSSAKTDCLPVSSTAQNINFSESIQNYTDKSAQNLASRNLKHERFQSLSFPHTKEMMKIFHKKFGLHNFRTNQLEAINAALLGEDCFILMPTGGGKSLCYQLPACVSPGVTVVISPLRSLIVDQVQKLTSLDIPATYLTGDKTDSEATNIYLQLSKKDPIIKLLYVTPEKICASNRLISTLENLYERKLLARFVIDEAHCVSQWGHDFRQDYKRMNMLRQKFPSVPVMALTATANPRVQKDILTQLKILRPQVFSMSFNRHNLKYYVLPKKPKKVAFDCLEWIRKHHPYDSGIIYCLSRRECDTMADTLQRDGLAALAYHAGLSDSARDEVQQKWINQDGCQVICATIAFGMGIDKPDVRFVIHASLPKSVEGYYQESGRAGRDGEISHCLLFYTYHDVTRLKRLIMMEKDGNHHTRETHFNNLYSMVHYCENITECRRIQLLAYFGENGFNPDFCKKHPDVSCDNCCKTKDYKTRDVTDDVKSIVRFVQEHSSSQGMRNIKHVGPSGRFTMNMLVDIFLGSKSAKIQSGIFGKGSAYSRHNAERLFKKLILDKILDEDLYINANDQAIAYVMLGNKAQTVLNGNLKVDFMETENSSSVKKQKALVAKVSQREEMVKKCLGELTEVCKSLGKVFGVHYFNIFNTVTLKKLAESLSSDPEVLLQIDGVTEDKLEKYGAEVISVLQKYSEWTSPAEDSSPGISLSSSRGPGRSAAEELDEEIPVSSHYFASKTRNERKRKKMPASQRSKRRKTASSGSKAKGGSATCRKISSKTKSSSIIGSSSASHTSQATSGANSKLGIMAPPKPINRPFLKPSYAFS
# Procedure, shortened: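 50 nM BLM preincubated 15 min at room temperature with compound in pH 8.0 Tris buffer containing 2.5 ug/ml poly(dI-dC); started with 200 nM TAMRA/BHQ-2 forked duplex and 2 mM ATP (final). Unwinding read as TAMRA fluorescence increase, two reads 2 h apart.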
# [20] = measured here: cell count channel max response
# [21] = measured here: lipid channel max response
structure (smiles),measurement,setting,value
COc1ccccc1N1CCN(CCCNc2cc(=O)n(C)c(=O)n2C)CC1,"activity change, negative = inhibition",[1]; at 25.7 µM (top of the series),0.233% (inactive)
same,"activity change, negative = inhibition",[1]; at 57.5 µM (top of the series),1.54% (inactive)
same,max response,[1]; [20],-9.35% and -6.19%
same,max response,[1]; [21],-9.3% and -4.74%
same,outcome,[2],inactive
same,outcome,[3],inactive
same,outcome,[4],inactive
same,Potency,[5],inactive
same,Potency,[6],10 µM (active)
same,Potency,[7],inactive
same,Potency,[8],10 µM (active)
same,outcome,[9],inactive
same,outcome,[10],inactive
same,outcome,[11],inactive
same,outcome,[12],inactive
same,Potency,[13],inactive
same,Potency,[14],inactive
NC(N)=Nc1nc(CSCC/C(N)=N/S(N)(=O)=O)cs1,"activity change, negative = inhibition",[1]; at 25.7 µM (top of the series),-0.328% (inactive)
same,"activity change, negative = inhibition",[1]; at 57.5 µM (top of the series),0.654% (inactive)
same,max response,[1]; [20],10.2% and -8.15%
same,max response,[1]; [21],9.12% and -7.51%
same,outcome,[2],inactive
same,outcome,[3],inactive
same,outcome,[4],inactive
same,Potency,[5],inactive
same,Potency,[15],inactive
same,Potency,[6],inactive
same,Potency,[16],inactive
same,Potency,[7],inactive
same,Potency,[8],inactive
same,Potency,[17],inactive
same,outcome,[9],inactive
same,outcome,[10],inactive
same,outcome,[11],inactive
same,outcome,[12],inactive
same,Potency,[13],inactive
same,Potency,[14],inactive
C[C@]12CCC3c4ccc(O)cc4CCC3C1CCC2=O (stereo partly drawn),"activity change, negative = inhibition",[1]; at 57.5 µM (top of the series),3.27% (inactive)
same,max response,[1]; [20],-11.3%
same,max response,[1]; [21],-4.67%
COc1ccc(-c2coc3cc(O)cc(O)c3c2=O)cc1,"activity change, negative = inhibition",[1]; at 57.5 µM (top of the series),4.62% (inactive) and -2.47% (inactive)
same,max response,[1]; [20],-4.41% and 15.8%
same,max response,[1]; [21],0.883% and 14.1%
COc1ccc2c3c1OC1C[C@@H](O)C=C[C@@]31CCN(C)C2 (stereo partly drawn),"activity change, negative = inhibition",[1]; at 25.7 µM (top of the series),-1.59% (inactive)
same,"activity change, negative = inhibition",[1]; at 57.5 µM (top of the series),-3.75% (inactive)
same,max response,[1]; [20],1.47% and -27.6%
same,max response,[1]; [21],-1.31% and -11.1%
CCCNC(=O)NS(=O)(=O)c1ccc(Cl)cc1,"activity change, negative = inhibition",[1]; at 25.7 µM (top of the series),-1.71% (inactive)
same,max response,[1]; [20],8.45%
same,max response,[1]; [21],7.5%
same,outcome,[2],inactive
same,outcome,[3],inactive
same,outcome,[4],inactive
same,Potency,[5],inactive
same,Potency,[15],inactive
same,Potency,[6],inactive
same,Potency,[16],inactive
same,Potency,[7],inactive
same,Potency,[8],inactive
same,Potency,[17],inactive
same,outcome,[18],inactive
same,outcome,[9],inactive
same,outcome,[10],inactive
same,Potency,[19],inactive
same,outcome,[11],inactive
same,outcome,[12],inactive
same,Potency,[13],inactive
same,Potency,[14],inactive
